PubChem BioAssay AID488835 (Broad Institute, 2010)
The campaign covered roughly 1,400 compounds. About 140 (10%) were called active.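 The calls were made as follows: active = Half-maximal inhibitory dose from the fit at or below ten times the top valid tested dose; inconclusive = Invalid fit, or flat curve showing 30 to 70% inhibition; inactive = the rest.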 A selection follows. Potency and affinity values are given separately.

target: Lysine-specific demethylase 4C (Homo sapiens) (UniProt Q9H3R0); experiment: GASC-1 (JMJD2C) histone demethylase inhibitors, dose response, biochemical, DELFIA europium, cherry-picked samples (AID 488835); conditions: GST-JMJD2C(1-420), H3K9me3 demethylation; series mostly up to 6 µM; activity change, negative = inhibition: at the top concentration;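 also: signal is the H3K9me2 demethylation product detected by a dimethyl-specific antibody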
Sequence (Q9H3R0 1-420 limits assumed): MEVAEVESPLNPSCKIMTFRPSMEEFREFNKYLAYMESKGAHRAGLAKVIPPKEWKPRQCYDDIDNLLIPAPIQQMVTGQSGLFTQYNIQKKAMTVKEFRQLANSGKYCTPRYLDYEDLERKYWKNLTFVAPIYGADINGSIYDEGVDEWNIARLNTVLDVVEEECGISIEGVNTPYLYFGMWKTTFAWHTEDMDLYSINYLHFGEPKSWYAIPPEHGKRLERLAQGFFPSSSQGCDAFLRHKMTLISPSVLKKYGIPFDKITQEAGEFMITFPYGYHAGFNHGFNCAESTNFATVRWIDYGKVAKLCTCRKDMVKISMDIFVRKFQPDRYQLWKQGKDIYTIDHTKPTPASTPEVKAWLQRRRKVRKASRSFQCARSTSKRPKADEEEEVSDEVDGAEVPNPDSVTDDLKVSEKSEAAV

Activity change, negative = inhibition, inactive:
COc1ccc(NC(=O)N(C)C[C@@H]2Oc3c(NC(=O)Nc4c(C)noc4C)cccc3C(=O)N([C@@H](C)CO)C[C@@H]2C)cc1 1.21%
Cc1ccc(S(=O)(=O)Nc2ccc3c(c2)C(=O)N([C@H](C)CO)C[C@H](C)[C@@H](CN(C)Cc2ccccc2)O3)cc1 9.34%
COCCCNC(=O)c1ccc2c(c1)CCN2S(C)(=O)=O -3.97%
Nc1c(C(=O)OCC2CCCO2)c2nc3ccccc3nc2n1C1CCCC1 (stereo not drawn) -6.76%
Cn1c2ccccc2c2c(C(=O)N3CCN(c4ccccn4)CC3)cn(C3CCCC3)c(=O)c21 4.51%
Cn1c(CNC(=O)c2ccccc2F)nnc1SCC(=O)Nc1nnc(C2CC2)s1 -7.32%
COC(=O)C1CN(S(=O)(=O)c2ccc(C)cc2)CCN1S(=O)(=O)c1ccc(C)cc1 (stereo not drawn) 12.1%
CCOC(=O)c1ccc(N2C(=O)C(C)=C(C)C2=O)cc1 11.2%
CCCCCC1CC(=O)N(Cc2ccccc2)C(=O)N1 (stereo not drawn) -2.93%
CCN1c2ccccc2-c2nc3ccccc3n2C1c1ccccn1 (stereo not drawn) 3.39%
Cn1c(=O)c2c(ncn2CCN(CCO)Cc2ccccc2)n(C)c1=O 9.04%
CCCCN(C(=S)NC(=O)c1cc(OC)c(OC)c(OC)c1)c1c(N)n(Cc2ccccc2)c(=O)[nH]c1=O 3.98%
CCN(C(=O)C(C)Sc1ccc(S(=O)(=O)N2CCOCC2)cn1)c1ccccc1 (stereo not drawn) -3.51%
CCCCn1c(N)c(N(CC)C(=O)c2ccco2)c(=O)[nH]c1=O -4.81%
CCCCC1CCC(C(=O)N(CC(C)C)c2c(N)n(Cc3ccccc3)c(=O)[nH]c2=O)CC1 (stereo not drawn) 1.3%
Cc1cccc(NCc2ccc(O)c3ncccc23)c1 10.8%
COCCn1nnnc1C(c1ccccc1)N1CCN(C(=O)c2ccco2)CC1 (stereo not drawn) 44.7%
Cc1ccc([N+](=O)[O-])cc1N=C(c1cccc([N+](=O)[O-])c1)N1CCOCC1 4.23%
COc1cccc(Oc2nccc(N(C)C)c2C#N)c1 -0.396%
CC(C)CCSc1cc(NCCO)c([N+](=O)[O-])c2nonc12 1.05%
COc1cc2c(cc1CNC[C@H]1O[C@@H](n3cnc4c(N)ncnc43)[C@H](O)[C@@H]1O)OCO2 4.11%
CC(OC(=O)c1cccnc1SCc1cc(=O)n2ccccc2n1)c1ccccn1 (stereo not drawn) 16%
CN(C(=O)c1ccc(NC(=O)Cc2ccc(NC(=O)C3CCN(C(=O)C4CC4)CC3)cc2)cc1)C1CC1 -1.05%
O=C(Nc1c(F)cc(F)cc1Br)c1ccco1 -0.923%
CC(C)NC(=O)Nc1ccc2c(c1)C(=O)N([C@H](C)CO)C[C@H](C)[C@@H](CN(C)C(=O)Nc1ccccc1)O2 3.67%
Nc1nc(C2CC(=O)OC23CCCCC3)cs1 (stereo not drawn) 3.34%
CCOc1cc(/C=N/NC(=O)C(=O)N/N=C/c2ccc(O)c(OCC)c2)ccc1O -5.54%
O=C(O)c1ccc2c(c1)nnn2C1CCCCC1 4.91%
Cc1oc(C(C)(C)C)cc1C(=O)N1CCN(c2ncccc2C(F)(F)F)CC1 5.17%
O=[N+]([O-])c1ccccc1S(=O)(=O)N1CCN(Cc2ccc3c(c2)OCO3)CC1 4.3%
CC(=O)c1c(C(C)=O)c(C)n(-c2nc(-c3cccs3)c(C)s2)c1C -10.4%
COc1cc(-c2nnco2)cc(OC)c1OC 5.49%
Cc1c(NC(=O)C2Cc3ccccc3CN2C(=O)c2ccco2)c(=O)n(-c2ccccc2)n1C (stereo not drawn) 3.99%
CCCCNC(=O)CC1N=C2c3ccccc3N=C(SCC(=O)Nc3cccc(C)c3)N2C1=O (stereo not drawn) 10.2%
O=C(CNC(=O)c1ccc(S(=O)(=O)N2CCCC2)cc1)N/N=C/c1ccccc1 1.45%
C[C@H](CO)N1C[C@H](C)[C@@H](CN(C)C(=O)Nc2ccc3c(c2)OCO3)Oc2c(NS(=O)(=O)c3ccc(F)cc3)cccc2C1=O 4.84%
Cc1cc(C(=O)Nc2sc3c(c2C#N)CCC(C)C3)no1 (stereo not drawn) 2.2%
COc1ccc(/C(C)=N/Nc2nccnc2Cl)cc1 -1.3%
CNC[C@@H]1Oc2ccc(NC(=O)Nc3cccc4ccccc34)cc2C(=O)N([C@@H](C)CO)C[C@@H]1C 1.77%
COc1ccc(NC(=O)N(C)C[C@H]2Oc3c(NC(=O)C4CCCCC4)cccc3C(=O)N([C@H](C)CO)C[C@@H]2C)cc1 -4.45%
CC(=O)N/C(=C\c1ccccc1)C(=O)OCC(=O)NC1CCCC1 9.51%
Cc1ccc(S(=O)(=O)N2[C@@H](c3ccc(Cl)c(Cl)c3)C(C(=O)O)=C[C@H]2C(C)(C)C)cc1 0.0975%
NC(=O)C1CCN(c2nc(-c3ccccc3Br)cs2)CC1 -3.63%
CC(NC(=O)CCC(=O)c1ccc(F)cc1)C1CC2CCC1C2 (stereo not drawn) -1.93%
Cc1ccc(S(=O)(=O)N2CCOC2CNC(=O)C(=O)NCCc2ccc(S(N)(=O)=O)cc2)cc1 (stereo not drawn) 2.02%
Cn1c(=O)[nH]c(=O)c2c1nc(N1CCc3ccccc3C1)n2CCSc1nc2ccccc2s1 -1.35%
CC[C@H]1CCCCc2ccccc2[C@@H](C(=O)C[C@@H](O)CC(C)=O)OC1=O 1.48%
Cn1c(=O)c2c(nc(NC3CCCCC3)n2Cc2ccccc2)n(C)c1=O 1.97%
CCOc1ccc2nc(NC(=O)CS(=O)(=O)c3ccc(C)cc3)sc2c1 4.69%
CCc1ccc([C@@H]2CC=C(C(=O)O)[C@H](c3ccc(Br)cc3)N2S(=O)(=O)c2ccc(C)cc2)cc1 -7.79%
CC[C@@H]1C=C(C(=O)O)[C@H](c2ccc(C)cc2)N1S(=O)(=O)c1ccc(C)cc1 6.18%
O=C(CSc1ncccn1)NCc1ccc(F)cc1 5.88%
C[C@H](CO)N1C[C@H](C)[C@H](CN(C)Cc2ccc(Oc3ccccc3)cc2)Oc2ccc(NC(=O)Nc3cccc4ccccc34)cc2CC1=O -7.19%
COc1ccc(N2CCN(C(=O)Cn3nnc(-c4ccc(N(C)C)cc4)n3)CC2)cc1 3.8%
Cc1nn(Cc2ccc([N+](=O)[O-])cc2)c(=O)n1-c1cccc(Cl)c1 3.54%
O=C(c1oc(=O)c2ccccc2c1-c1ccccc1)N1CCOCC1 7.13%
O=C(CSc1ncccn1)Nc1ccc(S(=O)(=O)N2CCCCC2)cc1 -1.65%
O=C(Nc1ccccc1)Nc1ccc(S(=O)(=O)N2CCCCC2)cc1 -7.48%
Cc1noc(C)c1NC(=O)Nc1cccc2c1O[C@H](CN(C)S(=O)(=O)c1cccs1)[C@@H](C)CN([C@H](C)CO)C2=O 3.8%
COC(=O)c1cc(OC)c(OC)cc1NC(=O)Cn1nnc(-c2ccccc2Cl)n1 4.22%
CC12CN3CC(C)(CN(C1)C3c1ccc3ccccc3c1O)C2=O (stereo not drawn) 10.4%
COc1ccc2c(C(=O)NCCCCO)c(-c3ccc(S(C)(=O)=O)cc3)sc2c1 3.4%
C#CC[N+]1(CC#Cc2ccc(C#CC[N+]3(CC#C)CCOCC3)cc2)CCOCC1 -11%
CSc1nc(N2CCN(C)CC2)c2c(c1C#N)CC(C)(C)OC2 -4.52%
Cc1ccc(NC(=O)CSc2ncccn2)c([N+](=O)[O-])c1 -0.734%
C=CCN(C(=O)Nc1ccccc1)C1CC(=O)N(c2ccc(OC)cc2)C1=O (stereo not drawn) -1.23%
Nc1nnc(SC2CC(=O)N(c3ccccc3)C2=O)s1 (stereo not drawn) 1.05%
Cc1nnc2c(N3CCN(C(=O)c4ccco4)CC3)nc3ccccc3n12 1.2%
Cc1c(C(=O)Nc2ccc3c(c2)OCO3)sc2ncn(CC(=O)N3CC(C)CC(C)C3)c(=O)c12 (stereo not drawn) 12.4%
O=C(Nc1nc2c(s1)C(=O)CCC2)c1ccccc1 4.86%
CCCN1C(=O)c2ccc(C(=O)Nc3cc(C)ccc3O)cc2C1=O 12.9%
C[C@H](CO)N1C[C@H](C)[C@@H](CN(C)S(=O)(=O)c2cn(C)cn2)Oc2ccc(NC(=O)C3CC3)cc2C1=O 5.52%
C[C@H](CO)N1C[C@H](C)[C@H](CN(C)S(=O)(=O)c2ccccc2)Oc2c(NS(C)(=O)=O)cccc2C1=O 1.69%
COC(=O)c1c(-c2cccs2)csc1NC(=O)CN1CCOCC1 4.05%
O=C(NCCCN1CCOCC1)c1cccc(S(=O)(=O)N2CCc3ccccc3C2)c1 7.38%
Cc1nc2ccccn2c1C(=O)NCCCN1CCOCC1 18%
Cc1ccc(S(=O)(=O)N2CCOCC2)cc1NC(=O)COC(=O)c1cc(=O)[nH]c2ccccc12 -7.07%
Cc1c(C(=O)NCc2cccs2)oc2ccccc12 4.33%
Cc1cc(NC(=O)COc2ncnc3sc(C)c(C)c23)no1 4.4%
Cn1c(SCC(=O)Nc2cc(S(=O)(=O)N3CCOCC3)ccc2N2CCOCC2)nnc1-c1ccncc1 -0.937%
Cc1ccccc1C(=O)OCCCN=C1NS(=O)(=O)c2ccccc21 8.73%
O=C(CCc1ccc(S(=O)(=O)NCc2ccccc2)cc1)NCc1ccc2c(c1)OCO2 -1.2%
Cc1noc(C)c1S(=O)(=O)N(C)C[C@H]1Oc2c(NC(=O)Nc3ccccc3)cccc2C(=O)N([C@H](C)CO)C[C@@H]1C 9%
O=C(NN=C1CCCCCCCCCCC1)c1cccc(S(=O)(=O)N2CCOCC2)c1 -5.34%
O=C(CC1NC(=O)NC1=O)Nc1ccccc1 (stereo not drawn) 0.477%
Cc1nnnn1/C(=C\c1ccccc1)C(=O)OCC(=O)NC(C)(C)C 4.63%
COc1ccc(S(=O)(=O)Nc2ccc3c(c2)C(=O)N([C@H](C)CO)C[C@H](C)[C@H](CN(C)Cc2ccc(C(=O)O)cc2)O3)cc1 8.66%
Cc1noc(C)c1NC(=O)N(C)C[C@H]1Oc2ccc(NC(=O)Cn3cnnn3)cc2C(=O)N([C@H](C)CO)C[C@@H]1C 4.99%
Oc1cc(O)cc(/C=C/c2ccc(O)c(O)c2)c1 -12.8%
CC(=O)OCC1OC(OC2C[C@]3(C)C(CC(O)C4C([C@](C)(CCC=C(C)C)OC5OC(CO)C(O)C(O)C5O)CC[C@]43C)[C@@]3(C)CCC(O)C(C)(C)C23)C(O[C@@H]2OC(C)C(O)C(O)C2O)C(O)C1O (stereo partly drawn) 5.45%
N=C1C(c2nc3ccccc3s2)=C(O)CN1Cc1ccccc1 -5.43%
CN(C(=O)c1ccccn1)c1nnc(-c2ccccn2)s1 4.97%
Nc1ccc2oc(-c3ccccn3)nc2c1 1.06%
